Source: PubChem BioAssay (NCI)
The panel holds about 83,000 compounds, 20% with a hit somewhere; the sample as a whole holds those more often.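 Negative percent growth values reflect cell death: -40 means 40% of the cells present at the start died, and -100 means all died.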 Unmarked numbers belong to inactive results. Active and inactive are the calls of the source. Rule for the calls: active = growth percent below 10; inactive = the rest.

Key:
Assay in all cases: NCI-60 one-dose screen, 48 h (100 = growth as untreated, 0 = no growth, -100 = all killed)
Conditions in all cases: 10 µM unless noted
[1] = tested on: NCI-H23 lung
[2] = tested on: NCI-H226 lung
[3] = tested on: NCI-H322M lung
[4] = tested on: HOP-62 NSCLC
[5] = tested on: NCI-H460 lung
[6] = tested on: HOP-92 NSCLC
[7] = tested on: NCI-H522 lung
[8] = tested on: A549/ATCC NSCLC
[9] = tested on: 786-0 renal
[10] = tested on: COLO 205 colon

Row | SMILES | growth [1] | growth [2] | growth [3] | growth [4] | growth [5] | growth [6] | growth [7] | growth [8] | growth [9] | growth [10]
1 | O=C1Nc2ccccc2/C1=C/c1cccn1CCCCn1c2ccccc2c(=O)c2ccccc21 | 77.4% | 75.2% | 101% | 77.4% | 93.7% | 59.5% | 68.4% | 86.3% | 97% | 69.8%
2 | O=C1C(Cl)=C(NCCCCCCNC2=C(Cl)C(=O)c3ccccc3C2=O)C(=O)c2ccccc21 | 61.8% | 102% | 92.2% | 112% | 94.8% | 86.2% | 90.7% | 102% | 114% | 86.2%
3 | Cc1ccccc1/C=C/C(=O)c1cccc(OCCCCOc2cccc(C(=O)/C=C/c3ccccc3C)c2)c1 | 94.6% | 91.7% | 92.1% | 102% | 98.1% | 93.6% | 85.8% | 84.2% | 96.4% | 106%
4 | N#CSc1c[nH]c2cccc(/C=C/C(=O)/C=C(/C=C/c3cccc4[nH]cc(SC#N)c34)OB(F)F)c12 | -45.4% (active) | -75.9% (active) | 53.7% | -26.1% (active) | 4.16% (active) | -62.1% (active) | -65.2% (active) | -8.65% (active) | -51.6% (active) | -60% (active)
5 | O=C1C(=O)N(Cc2ccc(-c3ccccc3)cc2)c2ccc(OC(F)(F)F)cc21 | 41.4% | 73.6% | 102% | 37.5% | 83.3% | 60.8% | 31.1% | 92.9% | 41.6% | 82.7%
6 | COc1ccc(OC)c(Nc2nnc(-c3ccc(O)c(OC)c3)o2)c1 | 70.7% | 77.1% | 86.9% | 77.6% | 82.8% | 85.1% | 61.1% | 75.5% | 36.7% | 117%
7 | COCCNC(=O)Nc1ccc2nc(-c3cccs3)c(-c3cccs3)nc2c1 | 90% | 92.8% | 98.6% | 101% | 88.7% | 80.8% | 76.6% | 87.5% | 96.9% | 107%
8 | N#CC1=C(N)Oc2c(ccc3ccccc23)C1c1ccccc1 (stereo not given) | 25.7% | 61.6% | 55.6% | 12.8% | 6.31% (active) | 38.2% | -15.8% (active) | 10.8% | 13.5% | -49.8% (active)
9 | Fc1cnccc1C1CC(c2ccc(N3CCNCC3)cc2)=NN1 (stereo not given) | 83.8% | 82.9% | 89.3% | 83.2% | 94.9% | 72.4% | 81.9% | 76.2% | 111% | 95.7%
10 | O=C(Nc1cccc(-c2ccc(Cl)c(C(F)(F)F)c2)c1)C1CCN(Cc2cccc3cccnc23)CC1 | 48.2% | 45.9% | 35.5% | 62.3% | -87.2% (active) | 30.2% | -53% (active) | -30.8% (active) | 31.9% | -72.2% (active)
11 | COc1ccc(C(=O)Nc2cccc(-c3cc(=O)c4c(OC)c(OC)c(OC)cc4o3)c2)cc1 | 57.5% | 69.9% | 55.1% | 72.5% | 42.1% | 6.67% (active) | 44.5% | 64.7% | 55% | 73.1%
12 | O=C1c2ccc3c4c5ccc(c24)C(=O)N1CCCOCCCCOCCCNCc1ccc(cc1)CNCCCOCCCCOCCCN(C3=O)C5=O | -52.3% (active) | 72.8% | 0.552% (active) | 33.6% | 3.03% (active) | 45.8% | -39.2% (active) | -40.1% (active) | -6.67% (active) | -71% (active)
13 | CSc1nc2ccccc2cc1/C=C1/C=C(c2ccccc2)NC1=O | 87.4% | 92.9% | 93% | 79.1% | 84.7% | 70.2% | 74.6% | 81.9% | 93.2% | 93.8%
14 | Cc1cccc(/C=C2\CN(C(=O)OC(C)(C)C)C/C(=C\c3cccc(C)c3)C2=O)c1 | 92.7% | 99.6% | 95.8% | 96.9% | 110% | 87.3% | 63.8% | 97.4% | 94.6% | 115%
15 | O=C(/C=C/c1ccccc1)Nc1ncc(Cc2ccccc2Cl)s1 | 51.8% | 48.6% | 33.8% | 18.9% | 14.1% | 65.1% | -11.2% (active) | 30.8% | 45.7% | 2.14% (active)
16 | CS(=O)(=O)c1ccc(-c2cnn3ccc(-c4cccc(S(=O)(=O)C5CC5)c4)nc23)cc1 | 56.8% | 60.5% | 57.9% | 48.7% | 43.7% | 41.9% | 31.5% | 45% | 61.3% | 64.3%
17 | COc1ccc(F)cc1/C=C/C(=O)/C=C(/C=C/c1cc(F)ccc1OC)OB(F)F | 35.2% | 97.9% | 103% | 86.1% | 75.2% | 56.1% | -20.7% (active) | 71.7% | 19.4% | 10.8%
18 | CN(C)CC(C)(C)C(=O)/C=C/c1ccccc1 | -28.8% [25 µM] (active) | -17.9% [25 µM] (active) | -16.3% [25 µM] (active) | 12.3% [25 µM] | -27% [25 µM] (active) | -32.3% [25 µM] (active) | -81.1% [25 µM] (active) | 0.382% [25 µM] (active) | -46.6% [25 µM] (active) | -87% [25 µM] (active)
19 | CC(C)=CCCC(C)c1ccc(C)c2c1OCN(CCCCCO)C2 (stereo not given) | 91.3% | 98.4% | 102% | 92.5% | 81.1% | 27.7% | -1.75% (active) | 82.5% | 69.5% | 90%
20 | S=c1sc2c(Cl)nc(-c3cccnc3)nc2n1-c1ccccc1 | 17.5% | 85.2% | 61% | 27.8% | 57.4% | 25.3% | -65.8% (active) | 79.9% | 35.4% | 80%
21 | OB1OCc2cc(/C=C/c3cccc(C(F)(F)F)c3)ccc21 | 21.6% | -10.2% (active) | 20.7% | -17.7% (active) | -10.1% (active) | -27.9% (active) | 3.78% (active) | 1.8% (active) | -27.2% (active) | 25.6%
22 | COc1ccc(-c2noc(C(=O)O)c2-c2cc(OC)c(OC)c(OC)c2)cc1 | 39.9% | 54.1% | 48.9% | 36.6% | 14.8% | 54.9% | 17.3% | 43.4% | 33.1% | 6.75% (active)
23 | CC(=O)O[C@@H]1C[C@]2(C(C)C)O[C@@]1(C)[C@@H]1CCC(C)=C1[C@@H]2OC(=O)/C=C/c1ccccc1 | 95.3% | 66.2% | 93.4% | 90.6% | 94.2% | 72.8% | 73.3% | 82.3% | 87.6% | 94.1%
24 | NC(=O)c1cccc(-n2ccc3cc(NC(=O)c4ccc(N5CCOCC5)c(C(F)(F)F)c4)ccc32)n1 | 77.5% | 66.3% | 57.1% | 44.5% | 43.8% | 66.8% | 58.9% | 42.7% | 19.1% | 34.4%
